These results are taken from PubChem BioAssay (NCI).

The structures appear in SMILES notation. This is part of a sample that, as a whole, favours compounds with a hit. Of some 83,000 tested, about 20% had one in any assay.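 Growth was measured after 48 h exposure to one concentration of compound in 96-well plates. Values under 10 count as active.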 A number with no mark means an inactive call.

In the assay the test system is NCI-H23 lung. In words: NCI-60 one-dose screen, 48 h (100 = growth as untreated, 0 = no growth, -100 = all killed). The conditions noted are these: 10 µM.
Consider `CCNc1nc2c(cnn2C)c(=O)[nH]1`, for which the growth is 99.7%. The value for `O=[N+]([O-])c1cccc(N=Nc2ccc(O)cc2O)c1` was 74.3%. To `CC(=O)/C(Cc1ccccc1)=N/O` belongs 97.3%. To `O=[N+]([O-])c1ccccc1N=Nc1ccc(O)cc1O` belongs 103%; to `CCn1c(=O)n(C)c2c(=O)n(C)c(=O)n(C)c21`, 98.9%; to `O=P(O)(O)OCC(O)CO` (stereo not drawn), 107%. For the compound `CCCCCCCCCCC1CO1` (stereo not drawn), the growth is 106%.

`CC(=O)OCCO`: the growth is 108%. To `CC(=O)OCC(=O)[C@@]1(O)CC[C@H]2[C@@H]3CC[C@@H]4C[C@H](O)CC[C@]4(C)[C@H]3C(=O)C[C@@]21C` belongs 103%. To `COc1cc2c3cc1Oc1c(OC)c(OC)cc4c1C(Cc1ccc(O)c(c1)Oc1ccc(cc1)CC3N(C)CC2)N(C)CC4` (stereo not drawn) belongs 10.8%; to `COc1cccc(/C=N/NC(=S)NC2CC3CCC2C3)c1O` (stereo not drawn), 71%; to `O=S(=O)(Cc1ccccc1)c1ccccc1`, 105%. The value for `COc1cc2nn(-c3ccccc3N)nc2cc1OC` was 94.3%; that for `CC1C(=O)c2ccccc2CC1C(=O)O` (stereo not drawn) was 96.8%. Consider `O=[N+]([O-])c1ccc(S(=O)(=O)NN=C2CCCCC2)cc1`, for which the growth was 104%.

Take `CC(=O)c1ccc(N=C(C#N)C2=C(O)c3ccccc3C2=O)cc1`: the growth is 104%. The value for `CNc1nc(NC)c2cn[nH]c2n1` was 104%. For `CC(=Nc1ccccc1)C1=C(O)C(Cc2cccc(F)c2)NC1=O` (stereo not drawn), the growth is 17.1%.
